# The supplement of paper PMC10849652
# About 8,800 targets were measured; listed, in parts, are those with a hit and a random draw of the rest. About 0.5% of all pairs of compound and target were hits. Values without a mark were called inactive.
# Legend:
# Assay in all cases: log2 fold change, soluble protein after heating vs DMSO (PISA); higher = thermal stabilisation; K562 lysate, 10 uM; active = over 0.2 and 3.5 SD of the protein, either way, in both replicates (recomputed)
# [1] = compound: C1=CC=C(C=C1)[C@H](COC2=CC3=C(C=C2)NC(=O)N3)NC(=O)C4=CC=CN(C4=O)CC5=CC(=C(C=C5)F)F
# Outline: (§1)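 Quantification was by TMTpro 16plex LC-MS/MS with equalised channel sums, applied to the supernatant after 21,000xg for 90 min. Samples were crude K562 extract at 1 mg/mL protein in PBS pH 7.4 with 1 mM MgCl2, treated with 10 μM compound for 30 min, heated for 3 min across 48°C-58°C, pooled and brought to 0.5% NP-40 at 4°C. Values are log-two fold changes in thermal stability relative to solvent controls, from duplicates.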
# [2] = compound: CC1=C(SC2=C1C(=N[C@H](C3=NN=C(N32)C)CC(=O)N)C4=CC=C(C=C4)Cl)C
# Outline: as §1
# [3] = compound: CC1=C2C(=CC=C1)N=C(N(C2=O)C3=CC=CC=C3C)CN4C=NC5=C(N=CN=C54)N
# Outline: as §1
# [4] = compound: Cc1sc2c(c1C)C(c1ccc(Cl)cc1)=N[C@@H](CC(=O)OC(C)(C)C)c1nnc(C)n1-2
# Outline: as §1
# [5] = compound: c1ccc([C@@H]2C[C@H]2NC2CCNCC2)cc1
# Outline: as §1
# UniProt Q96CQ1, sequence (Q96CQ1 whole entry, looked up): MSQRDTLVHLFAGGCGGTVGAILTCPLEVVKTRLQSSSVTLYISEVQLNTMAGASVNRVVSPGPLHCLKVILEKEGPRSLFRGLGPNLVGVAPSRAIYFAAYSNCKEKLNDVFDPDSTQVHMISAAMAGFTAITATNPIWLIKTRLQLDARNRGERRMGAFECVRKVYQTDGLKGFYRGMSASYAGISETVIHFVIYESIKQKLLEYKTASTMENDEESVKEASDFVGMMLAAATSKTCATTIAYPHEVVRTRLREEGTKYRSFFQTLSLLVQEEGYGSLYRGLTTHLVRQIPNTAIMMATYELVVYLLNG
# UniProt P49675, sequence (P49675 whole entry, looked up): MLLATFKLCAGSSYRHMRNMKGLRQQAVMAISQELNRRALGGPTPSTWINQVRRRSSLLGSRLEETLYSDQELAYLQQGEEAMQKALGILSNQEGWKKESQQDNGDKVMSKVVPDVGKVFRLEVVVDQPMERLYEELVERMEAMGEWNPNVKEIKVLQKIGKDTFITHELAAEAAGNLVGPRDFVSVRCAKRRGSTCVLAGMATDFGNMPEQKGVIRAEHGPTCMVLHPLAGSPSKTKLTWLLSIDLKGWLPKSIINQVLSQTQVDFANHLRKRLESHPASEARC
# UniProt Q9NP59, sequence (Q9NP59 whole entry, looked up): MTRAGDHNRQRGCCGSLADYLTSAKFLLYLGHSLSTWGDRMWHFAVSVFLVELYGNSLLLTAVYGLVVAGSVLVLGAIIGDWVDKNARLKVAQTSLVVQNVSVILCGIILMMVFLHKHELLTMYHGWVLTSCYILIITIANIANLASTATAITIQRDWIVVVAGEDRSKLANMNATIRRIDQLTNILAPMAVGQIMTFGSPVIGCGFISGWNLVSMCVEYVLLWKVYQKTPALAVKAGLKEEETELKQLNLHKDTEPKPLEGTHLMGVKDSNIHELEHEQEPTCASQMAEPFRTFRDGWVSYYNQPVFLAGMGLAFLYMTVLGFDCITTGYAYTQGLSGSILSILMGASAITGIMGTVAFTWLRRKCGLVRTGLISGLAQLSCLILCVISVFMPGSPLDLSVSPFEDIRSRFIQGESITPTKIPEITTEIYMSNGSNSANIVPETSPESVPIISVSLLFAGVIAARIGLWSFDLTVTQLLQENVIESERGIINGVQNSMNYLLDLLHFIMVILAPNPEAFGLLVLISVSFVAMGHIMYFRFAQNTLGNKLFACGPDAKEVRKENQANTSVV
# UniProt Q5T011, sequence (Q5T011 whole entry, looked up): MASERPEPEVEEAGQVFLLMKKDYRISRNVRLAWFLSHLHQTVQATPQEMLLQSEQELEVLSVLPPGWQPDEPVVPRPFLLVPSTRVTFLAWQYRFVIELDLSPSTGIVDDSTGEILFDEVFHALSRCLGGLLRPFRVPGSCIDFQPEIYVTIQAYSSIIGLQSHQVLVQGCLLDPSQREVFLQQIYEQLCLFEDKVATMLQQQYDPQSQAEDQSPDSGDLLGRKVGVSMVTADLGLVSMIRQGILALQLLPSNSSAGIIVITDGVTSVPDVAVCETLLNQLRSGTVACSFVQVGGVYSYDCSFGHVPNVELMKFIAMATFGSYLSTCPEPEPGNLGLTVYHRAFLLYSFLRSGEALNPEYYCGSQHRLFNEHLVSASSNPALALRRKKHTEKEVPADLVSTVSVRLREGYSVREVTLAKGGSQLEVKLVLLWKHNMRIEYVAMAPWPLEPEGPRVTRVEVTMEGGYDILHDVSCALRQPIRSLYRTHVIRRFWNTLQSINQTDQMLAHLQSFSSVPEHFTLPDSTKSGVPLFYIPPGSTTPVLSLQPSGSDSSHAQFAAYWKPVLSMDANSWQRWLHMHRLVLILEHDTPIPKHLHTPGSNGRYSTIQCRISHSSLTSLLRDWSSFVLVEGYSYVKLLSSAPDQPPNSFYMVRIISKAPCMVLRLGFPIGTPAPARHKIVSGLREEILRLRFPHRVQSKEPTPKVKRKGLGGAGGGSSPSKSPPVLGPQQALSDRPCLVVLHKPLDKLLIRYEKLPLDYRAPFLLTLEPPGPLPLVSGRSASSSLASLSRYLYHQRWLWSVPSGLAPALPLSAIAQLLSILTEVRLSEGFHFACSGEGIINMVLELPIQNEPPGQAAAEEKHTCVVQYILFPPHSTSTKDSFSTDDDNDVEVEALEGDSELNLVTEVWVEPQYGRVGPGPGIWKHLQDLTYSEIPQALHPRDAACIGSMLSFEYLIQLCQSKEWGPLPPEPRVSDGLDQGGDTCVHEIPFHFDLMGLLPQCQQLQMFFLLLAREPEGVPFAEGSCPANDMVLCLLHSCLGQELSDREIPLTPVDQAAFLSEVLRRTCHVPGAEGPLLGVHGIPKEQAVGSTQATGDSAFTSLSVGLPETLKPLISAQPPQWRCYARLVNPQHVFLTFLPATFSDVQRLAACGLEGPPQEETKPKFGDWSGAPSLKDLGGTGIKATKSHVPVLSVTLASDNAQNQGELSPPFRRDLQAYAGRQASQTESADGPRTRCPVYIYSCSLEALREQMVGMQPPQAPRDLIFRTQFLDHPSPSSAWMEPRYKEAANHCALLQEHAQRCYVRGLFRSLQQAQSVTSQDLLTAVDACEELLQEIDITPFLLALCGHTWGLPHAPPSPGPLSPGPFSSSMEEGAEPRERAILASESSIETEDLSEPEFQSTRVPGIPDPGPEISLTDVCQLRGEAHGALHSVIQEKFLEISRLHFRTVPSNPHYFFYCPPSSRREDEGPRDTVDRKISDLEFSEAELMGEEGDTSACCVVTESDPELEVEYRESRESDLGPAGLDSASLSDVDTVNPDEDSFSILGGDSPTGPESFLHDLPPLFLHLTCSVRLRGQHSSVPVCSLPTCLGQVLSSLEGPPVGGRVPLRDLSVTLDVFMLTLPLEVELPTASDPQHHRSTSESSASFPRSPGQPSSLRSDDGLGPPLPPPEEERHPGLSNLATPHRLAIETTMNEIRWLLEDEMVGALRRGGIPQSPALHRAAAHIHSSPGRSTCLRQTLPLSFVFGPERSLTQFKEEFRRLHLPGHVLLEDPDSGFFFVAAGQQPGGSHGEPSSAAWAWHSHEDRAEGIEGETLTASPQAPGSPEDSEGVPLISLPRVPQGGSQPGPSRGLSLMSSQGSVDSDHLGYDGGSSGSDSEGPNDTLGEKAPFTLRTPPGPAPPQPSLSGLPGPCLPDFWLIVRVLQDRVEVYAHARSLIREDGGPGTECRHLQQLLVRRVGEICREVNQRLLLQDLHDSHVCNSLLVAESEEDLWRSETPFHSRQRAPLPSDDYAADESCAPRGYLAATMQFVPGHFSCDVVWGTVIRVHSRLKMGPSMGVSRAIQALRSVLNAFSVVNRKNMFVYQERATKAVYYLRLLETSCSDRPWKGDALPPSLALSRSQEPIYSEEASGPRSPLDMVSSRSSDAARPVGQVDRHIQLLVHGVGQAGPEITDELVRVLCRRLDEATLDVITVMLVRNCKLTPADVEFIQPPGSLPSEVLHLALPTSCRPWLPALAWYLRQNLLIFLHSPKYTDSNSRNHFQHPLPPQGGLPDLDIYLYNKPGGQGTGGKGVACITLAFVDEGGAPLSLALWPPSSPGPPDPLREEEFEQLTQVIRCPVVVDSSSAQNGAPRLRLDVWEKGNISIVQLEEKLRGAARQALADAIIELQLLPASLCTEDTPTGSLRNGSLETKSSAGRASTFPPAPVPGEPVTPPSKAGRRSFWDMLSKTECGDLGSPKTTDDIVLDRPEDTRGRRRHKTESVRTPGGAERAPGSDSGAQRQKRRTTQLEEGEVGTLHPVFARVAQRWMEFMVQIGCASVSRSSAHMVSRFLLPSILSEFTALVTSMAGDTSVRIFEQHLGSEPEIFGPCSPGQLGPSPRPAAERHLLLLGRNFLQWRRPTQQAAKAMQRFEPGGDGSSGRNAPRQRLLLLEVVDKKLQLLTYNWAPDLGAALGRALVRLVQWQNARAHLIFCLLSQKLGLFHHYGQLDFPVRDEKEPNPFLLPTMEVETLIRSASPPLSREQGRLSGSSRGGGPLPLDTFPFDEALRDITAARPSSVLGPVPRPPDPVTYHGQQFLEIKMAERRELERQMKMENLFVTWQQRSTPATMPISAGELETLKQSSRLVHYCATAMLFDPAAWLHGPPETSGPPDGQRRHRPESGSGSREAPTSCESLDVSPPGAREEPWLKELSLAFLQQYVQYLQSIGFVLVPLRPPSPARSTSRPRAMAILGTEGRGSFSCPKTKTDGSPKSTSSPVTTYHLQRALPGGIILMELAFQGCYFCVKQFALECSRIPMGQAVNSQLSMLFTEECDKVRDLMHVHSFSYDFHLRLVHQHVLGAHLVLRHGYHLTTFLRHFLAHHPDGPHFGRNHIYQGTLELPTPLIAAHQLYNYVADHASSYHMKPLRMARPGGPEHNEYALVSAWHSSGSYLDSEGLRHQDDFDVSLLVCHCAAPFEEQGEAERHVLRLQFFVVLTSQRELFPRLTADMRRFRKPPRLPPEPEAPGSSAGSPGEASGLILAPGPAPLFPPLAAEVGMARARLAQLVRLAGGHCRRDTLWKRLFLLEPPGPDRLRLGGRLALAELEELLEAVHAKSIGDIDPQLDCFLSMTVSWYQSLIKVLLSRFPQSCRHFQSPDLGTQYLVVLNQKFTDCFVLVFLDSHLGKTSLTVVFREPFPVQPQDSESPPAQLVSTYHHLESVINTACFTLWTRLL
# UniProt Q9H668, sequence (Q9H668 whole entry, looked up): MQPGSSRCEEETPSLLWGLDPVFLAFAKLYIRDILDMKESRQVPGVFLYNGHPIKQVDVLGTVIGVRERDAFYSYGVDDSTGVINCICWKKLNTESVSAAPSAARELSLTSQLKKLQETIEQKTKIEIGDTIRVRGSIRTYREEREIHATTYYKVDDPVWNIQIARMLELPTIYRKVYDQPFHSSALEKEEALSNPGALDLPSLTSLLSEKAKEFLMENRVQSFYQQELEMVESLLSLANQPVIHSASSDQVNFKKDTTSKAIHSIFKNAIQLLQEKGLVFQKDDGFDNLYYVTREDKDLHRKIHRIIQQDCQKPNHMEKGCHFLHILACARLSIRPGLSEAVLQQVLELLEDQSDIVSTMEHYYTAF
# UniProt B2RUZ4, sequence (B2RUZ4 whole entry, looked up): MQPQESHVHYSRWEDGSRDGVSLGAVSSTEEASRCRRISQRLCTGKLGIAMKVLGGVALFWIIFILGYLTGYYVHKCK
Target,log2 fold change [1],log2 fold change [2],log2 fold change [3],log2 fold change [4],log2 fold change [5]
SLC25A38 (UniProt Q96DW6),0.099,0,0.013,-0.323,-0.047
SLC19A1 (UniProt P41440),0.017,-0.022,-0.056,-0.12,-0.176
SH3GL1 (UniProt Q99961),0.007,0.016,0.007,0.012,0.003
STK36 (UniProt Q9NRP7),-0.014,0.174,0.163,-0.43,-0.42
SLC38A10 (UniProt Q9HBR0),0.007,0.007,0.036,-0.053,-0.04
SLC27A2 (UniProt O14975),0.198,-0.064,-0.043,-0.063,-0.05
SMG6 (UniProt Q86US8),0.097,-0.041,-0.043,0.076,0.073
SNRPF (UniProt P62306),0.04,-0.084,-0.12,-0.103,-0.206
TARBP2 (UniProt Q15633),0.001,-0.003,-0.003,-0.019,0.051
STK17B (UniProt O94768),,,,-0.029,
STK26 isoform 3 (UniProt Q9P289),,,,0.166,
SMARCA4 isoform 4 (UniProt P51532),,,,-0.007,0.131
STAR (UniProt P49675),,,0.048,-0.077,-0.028
SHC1 (UniProt P29353),,,,,0.201
SMIM1 (UniProt B2RUZ4),0.053,-0.054,,,-0.028
SNRPD2 (UniProt K7EJB5),,,0.024,-0.047,
SLC35A3 isoform 2 (UniProt Q9Y2D2),,,0.008,,-0.57
SIN3B (UniProt O75182),,,-0.129,,0.052
SNAPC2 (UniProt Q13487),0.107,0.302,,0.101,0.004
SSX5 isoform 2 (UniProt O60225),0.022,0.03,-0.157,,-0.253
SHB (UniProt Q15464),,,,0.033,0.086

Target,log2 fold change [1],log2 fold change [2],log2 fold change [3],log2 fold change [4],log2 fold change [5]
STK17A (UniProt Q9UEE5),,,,,0.148
SRC isoform 2 (UniProt P12931),-0.052,-0.412 (active),,-0.105,0.017
SLC41A1 (UniProt Q8IVJ1),,,,,-0.016
SIX5 (UniProt Q8N196),-0.011,0.034,,-0.037,0.209
SLC30A6 isoform 2 (UniProt Q6NXT4),0.033,-0.046,0.116,,-0.059
SLC25A36 (UniProt Q96CQ1),,,0.013,0.035,0
SNAP23 isoform 2 (UniProt O00161),,,0.045,,-0.038
TARDBP (UniProt K7EN94),,,0.319,,
SLCO4A1 (UniProt Q96BD0),0.203,-0.372,,,-0.013
SPPL2A (UniProt Q8TCT8),-0.148,0.118,0.087,,0.098
SKP2 (UniProt Q13309),,,-0.015,-0.003,0.001
SLC12A6 isoform 2 (UniProt Q9UHW9),,,,-0.179,
SLC22A18 (UniProt Q96BI1),0.07,0.048,-0.036,,-0.088
SMPD2 (UniProt O60906),,,,-0.244,-0.05
STN1 (UniProt Q9H668),-0.125,0.073,-0.115,,-0.049
STK38L (UniProt Q9Y2H1),,,,-0.031,
STAU1 isoform 3 (UniProt O95793),0.19,0.043,,,0.081
SNUPN (UniProt O95149),-0.013,-0.018,0.047,,-0.02
SLC40A1 (UniProt Q9NP59),,,0.013,-0.107,-0.205
TAF11 (UniProt Q15544),,,0,-0.16,-0.073
SZT2 (UniProt Q5T011),-0.285,-0.066,,-0.148,0.105
